Source: PMC4336329 (PLoS ONE, 2015)
About 14,000 (4.5%) of roughly 310,000 compounds showed an effect of 50% or more. The effect is printed as a negative number. The sample holds strong results, similar compounds and a random draw of the others, so the mix is not that of the screen.

target: human ether-à-go-go-related gene (hERG) potassium channel (human, UniProt Q12809); experiment: primary screen, population patch clamp on CHO cells stably expressing hERG; higher = less effect of the substance
Sequence (Q12809 whole entry, looked up): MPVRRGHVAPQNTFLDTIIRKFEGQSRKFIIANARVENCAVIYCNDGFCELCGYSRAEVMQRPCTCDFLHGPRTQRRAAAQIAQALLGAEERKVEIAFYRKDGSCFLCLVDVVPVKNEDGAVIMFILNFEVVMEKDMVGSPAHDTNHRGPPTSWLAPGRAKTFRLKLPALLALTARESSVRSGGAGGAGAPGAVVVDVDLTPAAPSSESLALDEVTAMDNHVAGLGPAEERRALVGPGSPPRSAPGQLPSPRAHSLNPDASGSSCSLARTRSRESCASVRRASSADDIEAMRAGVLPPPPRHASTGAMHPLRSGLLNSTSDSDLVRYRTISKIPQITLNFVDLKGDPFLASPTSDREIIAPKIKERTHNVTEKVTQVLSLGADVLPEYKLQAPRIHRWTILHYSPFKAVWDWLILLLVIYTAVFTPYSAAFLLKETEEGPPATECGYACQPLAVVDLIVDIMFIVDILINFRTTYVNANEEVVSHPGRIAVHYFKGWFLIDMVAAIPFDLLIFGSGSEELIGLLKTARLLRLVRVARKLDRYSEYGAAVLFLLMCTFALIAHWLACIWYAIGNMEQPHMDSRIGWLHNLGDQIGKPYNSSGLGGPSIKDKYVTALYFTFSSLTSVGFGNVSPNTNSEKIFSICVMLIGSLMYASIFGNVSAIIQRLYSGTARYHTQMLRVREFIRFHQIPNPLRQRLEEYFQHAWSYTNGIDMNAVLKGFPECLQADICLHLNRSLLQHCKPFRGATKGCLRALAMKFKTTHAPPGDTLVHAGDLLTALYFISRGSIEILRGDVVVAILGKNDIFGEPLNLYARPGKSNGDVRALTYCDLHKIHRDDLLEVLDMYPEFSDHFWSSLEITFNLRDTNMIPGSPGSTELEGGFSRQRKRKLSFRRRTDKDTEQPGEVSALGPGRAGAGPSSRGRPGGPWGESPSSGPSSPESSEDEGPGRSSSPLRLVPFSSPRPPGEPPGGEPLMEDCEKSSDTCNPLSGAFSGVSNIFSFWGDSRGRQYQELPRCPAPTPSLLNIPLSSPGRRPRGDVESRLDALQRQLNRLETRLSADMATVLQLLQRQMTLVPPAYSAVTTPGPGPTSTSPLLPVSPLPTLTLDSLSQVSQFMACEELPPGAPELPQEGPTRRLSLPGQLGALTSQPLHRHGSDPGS
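Also: peak tail current of the secondary pulse compared with the same well before compound.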

SMILES | hERG current change (%, negative = inhibition) at 10uM [%]
CCOC(=O)COc1c(Br)cc(/C=C2\SC(=O)N(CC(=O)N3CCCC3)C2=O)cc1OC | -24
CS(=O)(=O)NNC(=O)Cn1nnc(-c2cc(C(F)(F)F)cc(C(F)(F)F)c2)n1 | 19.7
O=C(Cn1nc(Cc2cccnc2)c2ccccc2c1=O)NCC1COc2ccccc2O1 (stereo not drawn) | -57.4
Cc1ccc(N=C2S/C(=C/c3cccc(OCC(=O)O)c3)C(=O)N2C)cc1C | 20.5
CN(C)CCCn1c2c(c(SCC(=O)Nc3ccc4c(c3)OCO4)nc1=O)CCC2 | -10.7
Cc1cc(C)cc(OCC(=O)N2N=C(C(F)(F)F)CC2(O)C(C)(C)C)c1 (stereo not drawn) | 3.64
CC(=O)Nc1sc2c(c1C(N)=O)CCN(Cc1ccccc1)C2.Cl | -23.3
O=C(COc1ccc(F)cc1Cl)Nc1ccc(N2CCOCC2)cc1N1CCOCC1 | -10.2
CCOC(=O)C1(CCOc2ccccc2)CCN(CC2CC2)CC1 | -47.4
COc1ccc(C(=O)C2CCCN(C(=O)c3cc(C(C)C)no3)C2)cc1F (stereo not drawn) | -56.9
Cc1ccc(-n2nnnc2SCC(=O)Nc2ccc(N3CCN(C)CC3)cc2)c(C)c1 | -21
COCCCNS(=O)(=O)c1ccc2c(c1)OCCO2 | 6.53
CC(=O)N1CCN(CC(=O)Nc2c(Cl)cc(Cl)cc2Cl)CC1 | -54.2
COc1ccc(N2CCN(C(=O)CSc3nnc4c5cc(C)ccc5n(C)c4n3)CC2)cc1 | -13.9
COc1ccc(CCN(C)Cc2nc(Cc3ccc(OC)c(OC)c3)no2)cc1OC | 0.332
CC[C@@H]1[C@H]2CCCC(=O)N3CC[C@@H](C[C@@H]1Nc1ccccc1)[C@@H]23 | -3.88
COc1ccc(NC(=O)CN(C)CC(=O)Nc2cccc(C(C)=O)c2)cc1 | 18.5
CC(C)(C)N1CC(C(=O)Nc2ccc(C#N)cc2)CC1=O (stereo not drawn) | 11.6
COc1ccc(Cl)cc1N/C(N)=N/c1nc(C)cc(=O)[nH]1 | 20
O=C(CC12CC3CC(CC(C3)C1)C2)NC1CC1 | 23.2
CN(C)S(=O)(=O)c1ccc(NC(=O)CCNC(=O)c2ccc([N+](=O)[O-])cc2)cc1 | -12.7
Cc1nnc(N2CCCC(C(=O)NCc3ccccc3F)C2)c2nn(-c3ccccc3)c(C)c12 (stereo not drawn) | -51.2

SMILES | hERG current change (%, negative = inhibition) at 10uM [%]
Cc1ccccc1NC(=O)CN1CCC(n2nnc3ccccc32)CC1 | -38.8
Cc1cc(C)c(OCCCNCc2ccccc2)c(Br)c1.O=C(O)C(=O)O | -10.7
CN1C[C@@H]2C[C@@H](c3cccn3-c3ccccn3)N3CCC[C@@]23C1=O | -43.6
O=C(c1ccc2c(c1)OCO2)C1CCCN(C(=O)C2CCOCC2)C1 (stereo not drawn) | 7.74
CCOC(=O)CN1N=C(c2ccc(C)cc2)CCC1=O | -47.2
O=[N+]([O-])c1ccc(Oc2ccc(/C=N/O)cc2)nc1 | 0.3
Cc1ccc(-c2noc(C3CCCN(C(=O)c4ccc(C(C)(C)C)cc4)C3)n2)o1 (stereo not drawn) | -19.8
Clc1ccc(CN2CCCCCCC2)cc1Cl | 3.83
COc1ccccc1C(=O)OCC(=O)Nc1cc(S(=O)(=O)N2CCOCC2)ccc1N1CCCC1 | -7.82
Cc1cc(C)nc(/N=C2\NC(=O)CC(C(=O)O)N2CCc2c[nH]c3ccccc23)n1 (stereo not drawn) | 12.8
CCN1CCN(c2nc(Nc3ccc(C)c(C)c3)nc(N)c2[N+](=O)[O-])CC1 | -75
O=C(c1ccc(-c2cccc(C(F)(F)F)c2)o1)N1CCOCC1 | -21.8
Cc1cc(C)n2nc(SCc3ccc(F)cc3Cl)nc2n1 | -4.5
COc1cc2c(cc1OC)C(c1cccs1)N(C(=O)c1ccncc1)CC2 (stereo not drawn) | -66.8
N/C(=N\OC(=O)COc1ccccc1)c1ccccn1 | 13.6
Cl.N[C@@H](CO)c1nnc([C@H](CC(=O)O)NC(=O)C2CCNCC2)o1 | 16.7
CC1CCCN(CC(O)COc2ccc(Cl)cc2)C1.Cl (stereo not drawn) | -69.2
O=C(CN(C1CCCCC1)S(=O)(=O)c1ccc(Cl)cc1)NCc1cccnc1 | -74.4
Cc1ccc(C(=O)c2c3ccc(C(F)(F)F)cc3nn2CCC(N)=O)cc1 | -5.81
COC(=O)C1CCN(C(=O)c2cc3ccccc3oc2=O)CC1 | -7.44
CCOC(=O)N1CCN(Cc2nc(N)nc(Nc3ccc(Oc4ccccc4)cc3)n2)CC1 | -70.7
CCOc1ccc(N2CC(C(=O)Nc3nnc(Cc4ccccc4)s3)CC2=O)cc1 (stereo not drawn) | 4.73

SMILES | hERG current change (%, negative = inhibition) at 10uM [%]
COc1ccccc1CC(=O)N1CCCc2ccccc21 | 0.493
Cc1oc(-c2ccc(F)cc2F)nc1CN1C[C@@H]2C[C@@H](C1)c1cccc(=O)n1C2 | -74.4
CC(=O)N(CC(=O)O)c1ccccc1C(=O)O | 12
CCCCN(CC)CCNC(=O)c1nn(-c2ccc(OC)cc2)c(=O)c2c1c1ccccc1n2C | 0.748
Cc1cc(Cn2nc(C(=O)NCc3cccc(Br)c3)cc2-c2ccccc2)on1 | -20.3
COc1ccccc1C(=O)Nc1cc(Cl)ccc1-n1cncn1 | 0.114
O=C(Nc1nnc(-c2ccncc2)s1)Nc1ccccc1F | 14.2
CC12CCC(=O)N1C(C(=O)N1CCN(c3cccc(Cl)c3)CC1)CS2 (stereo not drawn) | -19.4
CCOc1ccc(CN(C)CC(=O)Nc2ccc3c(c2)CCC3)cc1OC | -39
C=CCc1cc(OC)ccc1OCC(O)CN1CCN(c2ccc(OC)cc2)CC1.Cl (stereo not drawn) | -71.2
COc1ccccc1C(CNC(=O)CNC(=O)c1ccc(C)c(C)c1)N1CCCC1 (stereo not drawn) | -6.27
Fc1ccccc1CSc1nnc(-c2ccccc2)o1 | -9.31
O=C(CSc1nc2ccccc2n1CC(=O)N1CCCC1)Nc1ccc2c(c1)OCO2 | -37.7
CC(=O)c1sc(NC(=O)CCS(=O)(=O)c2ccccc2)nc1C | 8.51
Cc1c(Cl)cccc1NC(=S)N1CCN(c2ccc([N+](=O)[O-])cn2)CC1 | 2.33
CCOC(=O)C1=C(C)NC(=O)NC1c1cc(Br)c(O)c(OC)c1 (stereo not drawn) | -2.71
COc1ccccc1N(C)S(=O)(=O)c1ccc(C(=O)NC(C)c2ccccc2)cc1 (stereo not drawn) | -43.7
CCOc1ccc(CN(C)CCc2ccccn2)cc1.O=C(O)C(=O)O | -77.8
CS(=O)(=O)c1ccc(C(=O)OCC(=O)NC(=O)C2CCCCC2)cc1[N+](=O)[O-] | 28.1
CC(C)NC(=O)c1cc2c(-c3ccc(Cl)cc3)nn(C)c2s1 | 4.67
Cc1c(C(=O)N2CCN(c3ccc([N+](=O)[O-])cc3)CC2)sc2ncn(CC(=O)N3CCOCC3)c(=O)c12 | -62.2
FC(F)(F)c1cnc(N2CCN(C(=S)NCc3ccccc3)CC2)c(Cl)c1 | -11.3

SMILES | hERG current change (%, negative = inhibition) at 10uM [%]
COC(=O)c1ccc(Oc2cc(C)nc(Cl)n2)cc1 | 13.9
COc1ccc(C(=O)N2CCN(c3ccc(C)c(C)c3)CC2)cc1OC | -6.14
COc1ccc(-n2c(=O)[nH]cc(C(=O)N3CCc4ccccc43)c2=O)cc1 | 16.2
C=CCSc1nnc(NC(=O)c2cccc(S(=O)(=O)N3CCOCC3)c2)s1 | -11.1
COc1ccc(-c2c(-c3cc(OC)cc(OC)c3)n(C)c3ccc(-c4cccc5[nH]ccc45)cc23)cc1 | 16.7
O=C(NCc1ccc(F)cc1)C1CCCN(S(=O)(=O)c2cccc3nonc23)C1 (stereo not drawn) | 19.6
CC(C)(C)c1ccc(OCC(=O)Nc2ccncc2)cc1 | 8.71
O=C(c1ccccc1Oc1ccccc1)N1CCN(c2ccc(F)cc2)CC1 | -33.9
CCn1c(CN2CCN(CCO)CC2)nc2ccccc21 | 5.04
Cc1ccccc1OCCNc1cc(N2CC(C)NC(C)C2)ccc1[N+](=O)[O-] (stereo not drawn) | -12.3
CCCCN(C)Cc1c(C)[nH]c2ccc(Cl)cc2c1=O | -55.3
COc1ccc(N2CCN(CC(=O)Nc3cc(C)on3)CC2)cc1.O=C(O)C(=O)O | 0.616
CCCCC(=O)Nc1cccc(NC(=S)NC(=O)C(C)C)c1 | 3.44
C=CCc1cc(Cl)ccc1OCCn1ccnc1.O=C(O)C(=O)O | -10.1
O=C(O)/C=C/C(=O)c1ccc(O)cc1 | 2.05
O=C(Sc1ccc(Cl)cc1)c1cccc(Cn2cc(C(F)(F)F)ccc2=O)c1 | 18.6
O=S(=O)(NCc1ccccn1)c1ccccc1 | -2.19
O=C(CCn1cccn1)N1CCCC(N2CCN(c3cccc(Cl)c3)CC2)C1 (stereo not drawn) | -54.1
O=C(CN1CCC(C(=O)c2ccc(F)cc2)CC1)Nc1ccc(F)cc1 | -64.7
CC(C)c1ccc(NC2CCCN(C(=O)c3n[nH]c4c3CCC4)C2)cc1 (stereo not drawn) | 5.38
COc1ccc(CN2CCN(C(C)C)C(CCO)C2)cc1Cn1cccn1 (stereo not drawn) | 8.43
